Compound activity (PubChem)
Sampled rows, rich in hits. Any-hit rate of the full collection: about 19%.
TDP1 cell CPT – growth inhibition of DT40 Tdp1-/-;hTDP1 cells with camptothecin (screen for TDP1 inhibitors). chicken DT40 Tdp1-/-;hTDP1 cells + 20 nM CPT, ATP luminescence, 48 h. Potency, µM (series often up to 46.2 µM), for inactives: at the highest dose activity change, negative = growth inhibition, usual class: inhibitors. 420,000 tested, 12% active. AID 686979; note: potency is the fitted concentration of half-maximal effect; nearly all actives have a fitted effect of over 55% in size
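Chicken DT40 Tdp1-/- cells complemented with human TDP1, 400 cells/well, exposed to compounds plus 20 nM camptothecin for at least 48 h at 37 C; viability read as ATP content by CellTiter-Glo luminescence.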
HT1080-NT tox – kills 2HG-producing HT-1080-NT fibrosarcoma cells; HT-1080-NT fibrosarcoma viability, CellTiter-Glo ATP luminescence, 48 h; Potency, µM (titrated, usually from 46.1 µM), for inactives: at the top dose activity, negative = less viability, most hits filed as cytotoxic; 360,000 tested, 1.6% active;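 note: NT is the 2HG producing partner of a matched IDH1 knockdown line; potency is the fitted concentration of half-maximal effect; 0% = DMSO-treated cells and -100% = media-only wells without cells; nearly all actives have a fitted effect of over 55% in size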
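Compounds were tested in concentration-response format on HT-1080-NT cells for 48 hours at 37 degrees C. Cell viability came from CellTiter-Glo luminescence; curves were classified by r2, response magnitude and activity.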
HT1080 IDH1KD tx – HT-1080 IDH1 knockdown cell toxicity (counter line); HT-1080 IDH1 knockdown viability, ATP luminescence, 48 h; Potency, µM (top dose mostly 46.1 µM), without a hit: top-dose activity, negative = toxicity, most hits filed as cytotoxic; 360,000 tested, 2% active; AID 686971;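 note: potency is the fitted concentration of half-maximal effect; 0% = DMSO wells and -100% = cell-free medium wells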
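Luminescent ATP read-out (CellTiter-Glo, 10 min at room temperature) after 48 h compound exposure at 37 °C gave viability of IDH1-knockdown HT-1080 cells. Activity was normalised to DMSO and cell-free wells, then fitted as concentration-response curves.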
TDP1 cell noCPT – qHTS for Inhibitors of human tyrosyl-DNA phosphodiesterase 1 (TDP1): qHTS in cells in absence of CPT. DT40 Tdp1-/- hTDP1 cells, no CPT, ATP luminescence, 48 h. 420,000 tested, 15% active. AID 686978, 2013. Potency, µM (highest dose often 46.2 µM), for inactives: at the top dose activity change, negative = growth inhibition, usual class: inhibitors; note: potency is the fitted concentration of half-maximal effect; nearly all actives have a fitted effect of over 55% in size
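Stably hTDP1-transfected Tdp1-null chicken DT40 cells were treated with library compounds minus camptothecin and grown for at least 48 hr at 37 °C, after which cellular ATP was quantified by luminescence.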
uPA surface inh – cell surface uPA generation inhibition; cell surface uPA generation assay, qHTS; Potency, µM (doses to about 38.3 µM), inactives show top-dose activity change, negative = inhibition, actives largely listed as inhibitors; 330,000 tested, 0.31% active; active = well fitted inhibition curve with a large enough effect; inconclusive = small, poorly fitted or top-dose-only effect; inactive = no such curve, though single readings can be large or run the other way; tested in mouse RAW 264.7 cells; note: potency is the fitted concentration of half-maximal effect; nearly all actives have a fitted effect of over 55% in size
IL1B secr inh – inflammasome signaling inhibition, IL-1 beta readout | THP-1 LPS/ATP IL-1B secretion, AlphaLISA, 16 h; stronger effect = lower value | activity change, % at 57.5 µM | 360,000 tested, 4.7% active | AID 743279; in the data active = activity change below about -50%; inconclusive = mostly about -30% to -49%
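THP-1 cells pretreated 1 hr with compounds (up to 57.5 uM final), then stimulated with LPS (250 ng/mL final) plus ATP (1.25 mM final); secreted IL-1B measured by AlphaLISA after 16 hr, decreased signal indicating inhibition.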
Starred values were filed as active, the others as inactive; [ ] = another dose, or the depositor's remark. Unless noted, calls come from the whole dose curve; as a rule, active = well fitted curve in the direction sought with a large enough effect; inconclusive = small, poorly fitted or top-dose-only effect, or another doubt; inactive = no such curve, though single readings can be large; an effect the other way counts as inactive or inconclusive. Unless noted, % is set by controls: 0 for no effect and ±100 for the full control effect.

Cc1nn(C)cc1/C=C/C(=O)c1ccc(O)cc1 was read as TDP1 cell CPT 0.9%, HT1080-NT tox 5.9%, HT1080 IDH1KD tx 1.6%, TDP1 cell noCPT inconclusive, uPA surface inh -4.9% and IL1B secr inh -25.2.
For O=C(Nc1ccc2oc(-c3cccnc3)nc2c1)c1ccc(-c2ccc(OC(F)(F)F)cc2)o1 the results were TDP1 cell CPT inconclusive and TDP1 cell noCPT 20.6µM*.
Screening O=C(CSc1ccc(F)cc1)Nc1ccc(C2SCCS2)cc1 returned TDP1 cell CPT 2.5%, HT1080-NT tox 12.5%, HT1080 IDH1KD tx -0.7%, TDP1 cell noCPT inconclusive and uPA surface inh 5.6%.
`CN(C)S(=O)(=O)c1cccc(NC(=S)NN=C(Cc2ccccc2)Cc2ccccc2)c1` gave TDP1 cell CPT 5.8µM*, HT1080-NT tox 5.6%, HT1080 IDH1KD tx 13.3%, TDP1 cell noCPT 5.17µM*, uPA surface inh 0.4% and IL1B secr inh 12.9.
For COc1ccc(C2=NS(=O)(=O)N(C)C(C(=O)Nc3ccc(C(C)=O)cc3)=C2)cc1OC the results were TDP1 cell CPT 18.4µM*, HT1080-NT tox -16.3%, HT1080 IDH1KD tx -8.7%, TDP1 cell noCPT 11.6µM*, uPA surface inh -6.1% and IL1B secr inh -96.7*.
For COc1ccc(C2=NS(=O)(=O)N(C)C(C(=O)Nc3cc(OC)c(OC)c(OC)c3)=C2)cc1 the results were TDP1 cell CPT 11.6µM*, HT1080-NT tox -19.0%, HT1080 IDH1KD tx -0.1%, TDP1 cell noCPT 14.6µM*, uPA surface inh -1.9% and IL1B secr inh -25.5.
For O=C(COc1ccc2ccccc2c1)NCCn1ccc2ccccc21 the results were TDP1 cell CPT inconclusive, HT1080-NT tox 0.0%, HT1080 IDH1KD tx -7.6%, TDP1 cell noCPT 20.6µM*, uPA surface inh 7.7% and IL1B secr inh -14.0.
`COc1cc(SC)ccc1C(=O)OC(C)C(=O)Nc1ccc(NC(C)=O)cc1` (centres undefined) gave TDP1 cell CPT -6.9%, HT1080-NT tox -0.3%, HT1080 IDH1KD tx 1.2%, TDP1 cell noCPT inconclusive, uPA surface inh -1.3% and IL1B secr inh 2.0.
For CC1=C(c2ccc(C)c(C)c2)S(=O)(=O)N=C1N1CCC(C(=O)NCCc2ccc(Cl)cc2)CC1 the results were TDP1 cell CPT 13µM* and TDP1 cell noCPT 7.31µM*.
Screening CC(C)On1c(SCC(=O)N(C)C)nc2ccccc2c1=O returned TDP1 cell CPT 9.1%, HT1080-NT tox 3.8%, HT1080 IDH1KD tx 2.8%, TDP1 cell noCPT -2.5%, uPA surface inh -12.6% and IL1B secr inh 0.0.
Screening CC1CCCC/C1=N\NS(=O)(=O)c1ccc(Br)cc1 (centres undefined) returned TDP1 cell CPT -2.6%, HT1080-NT tox 11.6%, HT1080 IDH1KD tx 11.1%, TDP1 cell noCPT 0.5%, uPA surface inh -1.5% and IL1B secr inh 11.7.
COc1ccc(CN2CCC(Oc3ccc(C(=O)N4CCCC4)cc3)CC2)c(F)c1 was read as TDP1 cell CPT -12.5%, HT1080-NT tox 0.9%, HT1080 IDH1KD tx 1.3%, TDP1 cell noCPT 2.8%, uPA surface inh -10.2% and IL1B secr inh -1.0.
For O=C(O)Cn1cc(C(=O)c2ccco2)c2ccccc21 the results were TDP1 cell CPT -1.2%, HT1080-NT tox 11.2%, HT1080 IDH1KD tx 17.2%, TDP1 cell noCPT -5.4%, uPA surface inh -0.4% and IL1B secr inh -6.4.
Screening Cc1cccc(C(=O)NNC(=O)c2ccc(Cl)cc2)c1O returned TDP1 cell CPT inconclusive, HT1080-NT tox -21.5%, HT1080 IDH1KD tx -19.3%, TDP1 cell noCPT 20.6µM*, uPA surface inh -2.2% and IL1B secr inh 14.1.
CC(Cc1ccsc1)NC(=O)CCc1nnc(CCc2ccccc2)o1 (centres undefined) was read as TDP1 cell CPT 3.5%, HT1080-NT tox 19.8%, HT1080 IDH1KD tx 7.7%, TDP1 cell noCPT -7.3%, uPA surface inh 1.3% and IL1B secr inh 6.1.
COc1cccc(CNC(=O)CCc2c(C)c3ccc(O)c(C)c3oc2=O)c1 was read as TDP1 cell CPT 3.8% and TDP1 cell noCPT -13.7%.
`CCOC(=O)CN(C(=O)CSc1nnc2c(n1)[nH]c1ccc(OC)cc12)c1ccc(F)cc1` gave TDP1 cell CPT 20.6µM*, HT1080-NT tox -18.9%, HT1080 IDH1KD tx -7.5%, TDP1 cell noCPT inconclusive, uPA surface inh -2.6% and IL1B secr inh -58.8*.
COc1ccc(OC)c(NC(=O)C2(C)CCN2C(=O)C(C)(C)c2ccccc2)c1 (centres undefined) was read as TDP1 cell CPT inconclusive, HT1080-NT tox 12.3%, HT1080 IDH1KD tx 6.1%, TDP1 cell noCPT inconclusive and IL1B secr inh -2.6.
`CCC(C(=O)NCCc1ccc(OC)cc1OC)n1nc(C)n2c(cc3occc32)c1=O` (centres undefined) gave TDP1 cell CPT inconclusive, HT1080-NT tox 3.8%, HT1080 IDH1KD tx 15.6%, TDP1 cell noCPT inconclusive, uPA surface inh -0.2% and IL1B secr inh inconclusive.
CC(=O)c1ccc(NC(=S)NC(=O)/C=C/c2ccccc2)cc1 was read as TDP1 cell CPT 1.6%, HT1080-NT tox 7.8%, HT1080 IDH1KD tx 13.6%, TDP1 cell noCPT 19.1%, uPA surface inh 0.5% and IL1B secr inh -11.6.
`CCOc1ccccc1N(CC(=O)Nc1cc(OC)ccc1OC)S(=O)(=O)c1ccccc1` gave TDP1 cell CPT inconclusive, HT1080-NT tox -4.4%, HT1080 IDH1KD tx -9.3%, TDP1 cell noCPT inconclusive, uPA surface inh -6.3% and IL1B secr inh 6.1.
Screening COc1cc(OC)cc(C(=O)Nc2nc(CC(=O)NC(C)c3ccccc3)cs2)c1 (centres undefined) returned TDP1 cell CPT inconclusive, HT1080-NT tox -1.1%, HT1080 IDH1KD tx 1.0%, TDP1 cell noCPT -26.0%, uPA surface inh 4.9% and IL1B secr inh -9.7.
CC(C)Cn1c(N2CCN(CC(=O)Nc3ccc(Cl)cc3)CC2)nc2ccccc21 was read as TDP1 cell CPT inconclusive, HT1080-NT tox -7.1%, HT1080 IDH1KD tx -23.0%, TDP1 cell noCPT 20.6µM*, uPA surface inh 3.2% and IL1B secr inh -85.1*.
`CCCCCn1c(=O)[nH]c2cc(C(=O)N3CCN(Cc4ccc5c(c4)OCO5)CC3)ccc2c1=O` gave TDP1 cell CPT 4.61µM*, HT1080-NT tox -3.0%, HT1080 IDH1KD tx inconclusive, TDP1 cell noCPT 10.3µM*, uPA surface inh 0.0% and IL1B secr inh -13.0.
O=C(Nc1ccc(Oc2c(F)c(F)c(F)c(F)c2F)cc1)OC1CCN2Cc3ccccc3N=C12 (centres undefined) was read as TDP1 cell CPT 5.17µM*, HT1080-NT tox inconclusive, HT1080 IDH1KD tx inconclusive, TDP1 cell noCPT 2.31µM*, uPA surface inh -11.7% and IL1B secr inh -94.9*.
`CCOc1ccc(CCNS(=O)(=O)c2c(C)n[nH]c2C)cc1OCC` gave TDP1 cell CPT 20.6µM*, HT1080-NT tox 13.4%, HT1080 IDH1KD tx 11.1%, TDP1 cell noCPT -18.0%, uPA surface inh -1.0% and IL1B secr inh 0.0.
